Screens from PubChem BioAssay.
HSP90 refold inh: HSP90 inhibitors, primary screen, cell lysate, luminescence. Rabbit reticulocyte lysate, luciferase refolding luminescence, 3 h. Heat shock protein HSP 90 (rabbit reticulocyte lysate; luciferase refolding). inhibition, % at 5.6 µM. 0.91% of 290,000 active;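 active = inhibition above the screen-wide mean plus 3 SD, computed separately per campaign, cut at about 16% in these data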;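 note: 0% = DMSO wells and 100% = 60 µM geldanamycin wells; inhibitors lower the luminescence because luciferase stays unfolded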
SENP8 block-1: SENP8 protease inhibitors, primary screen, biochemical, luminescence; inhibition, % at 10 µM; 1.2% of 330,000 active; purified SENP8, Z-RLRGG-aminoluciferin cleavage; AID 2540, 2010; Sentrin-specific protease 8 (Homo sapiens), Q96LD8; in the data active = inhibition above about 50%
Target sequence (Q96LD8 whole entry, looked up): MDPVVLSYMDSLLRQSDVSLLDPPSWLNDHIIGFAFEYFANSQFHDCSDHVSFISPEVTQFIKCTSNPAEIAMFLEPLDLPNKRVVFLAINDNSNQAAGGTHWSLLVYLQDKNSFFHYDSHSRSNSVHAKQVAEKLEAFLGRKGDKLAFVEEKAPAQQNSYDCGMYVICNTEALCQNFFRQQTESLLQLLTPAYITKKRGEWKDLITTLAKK
SENP6 inh: SENP6 protease inhibitors, primary screen, biochemical, luminescence, uHTS | Sentrin-specific protease 6 (Homo sapiens), Q9GZR1 | Recombinant SENP6 catalytic domain, aminoluciferin luminescence | inhibition, % at 10 µM | 1.8% of 330,000 active | AID 2599, 2010;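 active = inhibition above about 50% at the single tested dose, limit read from the data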;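 note: plate controls were DMSO wells with enzyme for no effect and DMSO wells lacking enzyme for full effect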
SENP8 block-2: human SENP8 protease inhibitors, primary screen, biochemical, fluorescence, Nedd8 protein substrate, uHTS | 0.64% of 360,000 active | inhibition, % at 20 µM | Sentrin-specific protease 8 (Homo sapiens), Q96LD8 | recombinant SENP8 | AID 602440, 2012; in the data active = inhibition mostly above about 40%, no sharp cut-off; inactive = mostly below about 27%
SENP7 inh: SENP7 protease inhibitors, primary screen, biochemical, luminescence, uHTS; Sentrin-specific protease 7 (Homo sapiens), Q9BQF6; recombinant SENP7, Z-RLRGG-aminoluciferin luminescence, 40 min; inhibition, % at 5 µM; 1.5% of 330,000 active; AID 434973, 2010;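 active = inhibition above about 50% at the single test dose, limit read from the data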;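 note: plate controls were DMSO with enzyme for no effect and no enzyme buffer wells for full effect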
SENP8 confirm: SENP8 protease inhibitors, retest, confirmation, biochemical, luminescence, single concentration | 40% of 6,200 active | Recombinant SENP8, Z-RLRGG-aminoluciferin luminescence, 60 min | inhibition, % at 12.5 µM | shares compounds with SENP7 inh;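 active = mean inhibition across replicates above about 50%, limit read from the data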
SENP6 conf: SENP6 protease inhibitors, confirmation, biochemical, luminescence, single concentration | shares compounds with SENP7 inh | recombinant SENP6, Z-RLRGG-aminoluciferin luminescence | inhibition, % at 12.5 µM | 58% of 6,200 active | AID 488915, 2010
SENP7 confirm: SENP7 protease inhibitors, retest, confirmation, biochemical, luminescence, single concentration; shares compounds with SENP7 inh; recombinant SENP7, Z-RLRGG-aminoluciferin luminescence, 40 min; inhibition, % at 12.5 µM; 69% of 6,200 active; AID 488917, 2010
Casp3 SENP sel: caspase-3 protease inhibitors, confirmation, selectivity assay for SENP inhibitor project, biochemical, single concentration; 60% of 6,200 active; inhibition, % at 12.5 µM; purified caspase-3, Z-DEVD-aminoluciferin luminescence, 60 min; shares compounds with SENP7 inh;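 active = mean inhibition above about 50%, limit read from the data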;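 note: plate controls were enzyme with DMSO for no effect and wells without caspase-3 for full effect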
Target sequence (P42574 28-227 limits assumed): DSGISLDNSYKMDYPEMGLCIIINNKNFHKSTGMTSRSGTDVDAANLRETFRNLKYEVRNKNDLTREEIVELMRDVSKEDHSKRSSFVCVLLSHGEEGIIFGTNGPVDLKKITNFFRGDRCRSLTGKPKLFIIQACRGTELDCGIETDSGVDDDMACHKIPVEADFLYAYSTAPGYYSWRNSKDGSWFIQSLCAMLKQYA
SENP luc ctr: interferes with luciferase luminescence in SENP counter-screen. inhibition, % at 12.5 µM. AID 488919. shares compounds with SENP7 inh. 39% of 6,200 active. Pre-incubated SENP8/Z-RLRGG-aminoluciferin, luciferase luminescence interference;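 active = mean inhibition above about 50% when retested at one dose, limit read from the data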;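 note: plate controls were DMSO wells with completed reaction for no effect and substrate without enzyme for full effect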
Numbers without * were called inactive; · = not tested or not shown. Sampled rows, rich in hits. Any-hit rate of the full collection: about 2.8%.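 Rule for the calls, unless noted: active = mean inhibition above about 50% in the one-dose retest (limit read from the data); inactive = the rest.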

SMILES | HSP90 refold inh | SENP8 block-1 | SENP6 inh | SENP8 block-2 | SENP7 inh | SENP8 confirm | SENP6 conf | SENP7 confirm | Casp3 SENP sel | SENP luc ctr
Cc1ccc(-c2csc(N3C(=N)SCC3=O)n2)cc1 | 2 | 51* | 0 | · | 71* | 2 | 13 | 10 | 16 | 8
COc1cccc(Cn2c(C3CC3)nc3ccc(NC(=O)c4ccco4)cc3c2=O)c1 | 3 | · | · | · | · | · | · | · | · | ·
COc1ccc(NC(=O)Nc2ccccc2SC)c(OC)c1 | -1 | 2 | 12 | 8 | 7 | · | · | · | · | ·
O=C(NCCN1CCc2ccccc2C1)Nc1ccc(F)cc1 | -6 | -13 | -4 | 26 | -12 | · | · | · | · | ·
CN(C)/C=N/C(=S)Nc1ccc(Cl)c(Cl)c1 | 1 | 13 | 60* | 18 | 38 | 62* | 61* | 85* | 58* | 9
COc1ccc(-c2cc(=O)c3cc(OC)ccc3o2)cc1 | 2 | 88* | 92* | -173 | 98* | 9 | 35 | 4 | 25 | 6
CCC(=O)c1ccc(O)cc1 | 4 | -5 | -8 | 8 | -4 | · | · | · | · | ·
Cc1ccccc1-c1nnc(-c2ccccc2C)o1 | 2 | 58* | 77* | 1 | 85* | 13 | 29 | 63* | 41 | 11
CCOc1ccc(/C=C2\CCC(C3CCCC3)C2=O)cc1OC (stereo not given) | -1 | -3 | 18 | 11 | 1 | · | · | · | · | ·
O=C(CSc1nnnn1-c1ccccc1)N1CCc2ccccc2C1 | 1 | 5 | 8 | 26 | 5 | · | · | · | · | ·
COc1ccc(/C=C(\C#N)C(=O)Nc2cccc(C)n2)cc1 | 1 | 51* | 50* | 8 | 36 | 11 | 18 | 16 | 11 | 21
CC1CCCC(NC(=O)COC(=O)c2ccccc2[N+](=O)[O-])C1C (stereo not given) | 1 | 3 | 13 | 19 | -10 | · | · | · | · | ·
Cc1nc(-c2noc(-c3ccccc3Cl)n2)c(C(F)(F)F)o1 | 4 | 70* | 78* | 20 | 65* | 24 | 57* | 78* | 70* | 40
O=C(OCc1csc(-c2ccccc2)n1)c1ccccc1O | -5 | 88* | 92* | 12 | 91* | 86* | 92* | 99* | 82* | 40
Nc1ccc2nc(-c3ccc(Cl)cc3)[nH]c2c1 | · | 66* | 75* | -433 | 63* | 80* | 81* | 54* | 45 | 81*
Cc1ccc(-c2nnc3sc(-c4ccncc4)nn23)cc1 | -3 | -8 | -16 | 2 | 57* | 1 | 5 | 10 | 6 | 3
O=c1oc(-c2ccccc2)cc2ccccc12 | · | · | · | 16 | · | · | · | · | · | ·
COc1ccccc1-c1oc2ccccc2c1C#CC1(O)CCCCC1 | · | -4 | 2 | -475 | 5 | · | · | · | · | ·
CCOC(=O)Cc1csc(NC(=O)COc2ccccc2OC)n1 | 10 | -7 | 1 | 8 | -4 | · | · | · | · | ·
N=c1oc2cc(O)ccc2cc1C(=O)Nc1ccc(Cl)cc1 | 3 | 54* | 55* | -322 | 7 | -3 | 11 | 22 | 19 | 19
Oc1c(Cl)cc(Cl)cc1/C=C/c1ccc2cccc(O)c2n1 | -3 | -14 | -7 | -66 | -9 | · | · | · | · | ·
CC1(C(=O)NS(=O)(=O)c2cccc(C#N)c2)CCN1C(=O)c1ccccc1CCc1ccccc1 (stereo not given) | · | · | · | 12 | · | · | · | · | · | ·
c1ccc(-c2nc3c(ccc4ccccc43)[nH]2)nc1 | -3 | 67* | 73* | -374 | 76* | 83* | 79* | 95* | 76* | 82*
Nc1cnc(Br)cc1Br | -4 | -5 | -21 | 22 | 0 | · | · | · | · | ·
CC(=O)Nc1ccc2nc(-c3ccccc3)cn2c1 | 11 | 10 | 1 | -386 | 1 | · | · | · | · | ·
SMILES | HSP90 refold inh | SENP8 block-1 | SENP6 inh | SENP8 block-2 | SENP7 inh | SENP8 confirm | SENP6 conf | SENP7 confirm | Casp3 SENP sel | SENP luc ctr
O=C(CCCN1C(=O)/C(=C/c2ccc3c(c2)OCO3)SC1=S)Nc1cccc(C(=O)O)c1 | 4 | 76* | 82* | 10 | 48 | 60* | 82* | 90* | 63* | 46
COn1c(-c2ccccc2)nc2ccc(Cl)cc21 | -2 | 22 | 54* | -22 | 23 | 39 | 39 | 72* | 39 | 44
CC1=NN(c2nc(-c3ccc(C)cc3)cs2)C(=O)C1N=Nc1ccccc1O (stereo not given) | 8 | 3 | 15 | 28 | 3 | · | · | · | · | ·
CCO/C=C1\C(=O)N(c2ccccc2)C(=O)c2ccccc21 | 0 | 15 | 53* | -246 | -7 | 14 | 54* | 24 | 19 | -2
COC(=O)c1cccc(NC(=O)c2cccc(OC)c2)c1 | -1 | 65* | 85* | 38 | 84* | 69* | 71* | 94* | 85* | 78*
Cc1ccc(O)c(/C=N/NC(=O)c2[nH]ncc2Br)c1 | -2 | 89* | 77* | 11 | 93* | 25 | 21 | 39 | 38 | 42
CCCCc1ccc(-c2ccc(Br)cc2)nc1 | 3 | 58* | 68* | 14 | 10 | 30 | 34 | 51* | 46 | 40
COc1cc2ccccc2cc1C(=O)N(CCN(C)C)c1nc2c(C)cccc2s1 | -1 | 8 | 5 | 18 | -4 | · | · | · | · | ·
O=C(c1ccc2c(=O)n(CCc3ccccc3)c(=O)[nH]c2c1)N1CCN(c2ccc(F)cc2)CC1 | 8 | -3 | 0 | 0 | 4 | · | · | · | · | ·
COc1cc(SC)ccc1C(=O)Nc1ccc2c(c1)CCC2 | 4 | 67* | 69* | 6 | 73* | 13 | 75* | 90* | 54* | 7
CC(C)=CCC/C(C)=C/CC/C(C)=N/O | 4 | 0 | 25 | 20 | 1 | · | · | · | · | ·
